Test results reported in PubChem BioAssay AID1645860 (Buhrlage Lab, Dana-Farber Cancer Institute and Novartis …, 2021).
The campaign covered roughly 47,000 compounds. About 2,500 (5.3%) were called active. Rule as the data show it: active = inhibition above about 30%; inactive = the rest. This excerpt belongs to a sample that is enriched for actives.

molecular target: Ubiquitin carboxyl-terminal hydrolase 30 (Homo sapiens) (UniProt Q70CQ3); assay: inhibitors of human USP30 deubiquitinase (AID 1645860); details: purified USP30, Ub-rhodamine cleavage fluorescence; at 25 µM; stronger effect = higher value
Sequence (Q70CQ3 whole entry, looked up): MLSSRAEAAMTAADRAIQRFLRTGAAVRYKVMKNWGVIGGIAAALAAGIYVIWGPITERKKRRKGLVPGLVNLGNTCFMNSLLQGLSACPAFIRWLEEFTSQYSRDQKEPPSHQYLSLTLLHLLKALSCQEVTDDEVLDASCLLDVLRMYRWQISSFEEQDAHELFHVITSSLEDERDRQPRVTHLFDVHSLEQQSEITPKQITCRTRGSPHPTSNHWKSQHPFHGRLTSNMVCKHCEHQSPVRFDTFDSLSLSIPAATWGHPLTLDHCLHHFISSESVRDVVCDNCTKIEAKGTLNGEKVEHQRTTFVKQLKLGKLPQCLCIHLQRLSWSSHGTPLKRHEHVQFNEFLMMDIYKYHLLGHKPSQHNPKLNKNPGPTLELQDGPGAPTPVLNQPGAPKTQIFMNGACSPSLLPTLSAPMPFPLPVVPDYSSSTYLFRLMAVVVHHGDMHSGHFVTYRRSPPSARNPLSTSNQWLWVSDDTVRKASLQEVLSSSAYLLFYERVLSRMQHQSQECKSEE

Structure (SMILES)	inhibition
O=C(O)c1ccc(S(=O)(=O)N2CCC(Cc3ccccc3)CC2)cc1	-5.01% (inactive)
Cc1ccc2c(c1)C(c1ccccc1)N(C(=O)c1ccc(S(=O)(=O)N3CCOCC3)cc1)CC(=O)N2 (stereo not given)	32.4% (active)
CCCOc1ccc(CNC(=O)C2CCCN(c3nnc(N4CCCC4=O)s3)C2)cc1 (stereo not given)	5.69% (inactive)
Cc1c(S(=O)(=O)N2CCCCC2)c(C)n(C)c1-c1nnc(C2CCC2)o1	3.55% (inactive)
COc1ccc(C(=O)CSc2nnc(CC(=O)Nc3ccc(C)cc3)n2C)cc1OC	9.07% (inactive)
O=C(Cc1ccccc1)N1CCc2[nH]nc(-c3ccc(F)cc3)c2C1	-4.25% (inactive)
Cc1ccc(CC(=O)N2CCN(C(=O)c3cc(-c4ccccn4)n[nH]3)CC2)cc1	4.03% (inactive)
CCN1CCc2nc(-c3ccccc3)n(CC(=O)Nc3cccc(Cl)c3C)c(=O)c2C1	-97% (inactive)
CCOc1ccc(N(CC(=O)Nc2ccc(S(=O)(=O)Nc3cc(C)ccc3C)cc2)S(C)(=O)=O)cc1	1.87% (inactive)
O=C(Nc1ccc(Oc2ccccc2F)cc1)C1CCN(Cc2cccc(O)c2)CC1	23% (inactive)
Cc1ccc(-c2nc(-c3cccc(-c4ccnn4C)c3)no2)cc1	4.68% (inactive)
CCOc1ncccc1C(=O)NNC(=O)c1cn(-c2ccccc2)nc1-c1ccccc1	-0.192% (inactive)
COc1ccccc1N(CC(=O)NCc1cccnc1)S(=O)(=O)c1ccc(C)cc1	-6.24% (inactive)
CC12C(=O)N(CCCN3CCOCC3)CC(=O)N1CCc1c2[nH]c2ccccc12 (stereo not given)	7.84% (inactive)
O=C(c1cc2occc2c(Nc2ccc(F)cc2)n1)N1CCN(C(=O)c2ccco2)CC1	32.6% (active)
Cc1ccc(NC(=O)CCOc2ccccc2)cc1S(=O)(=O)Nc1ccccc1Cl	30.4% (active)
COC(=O)c1ccc(NC(=O)CSc2nnc(C(C)Oc3ccccc3)n2C)cc1 (stereo not given)	25.4% (inactive)
Cc1nn(-c2cccc(F)c2)c2c1c(C)c(CCC(=O)NCc1ccccn1)c(=O)n2C	58.6% (active)
COc1ccc(CNC(=O)c2ccccc2N2C(=O)N3CCc4c([nH]c5ccccc45)[C@@]3(C)C2=O)cc1	41.7% (active)
COc1ccc(N(CC(=O)NCc2ccco2)S(=O)(=O)c2ccccc2[N+](=O)[O-])c(OC)c1	3.13% (inactive)

Structure (SMILES)	inhibition
O=C(COc1ccccc1Cl)NCC(c1ccco1)N1CCOCC1 (stereo not given)	-52.2% (inactive)
Fc1ccccc1CNc1nnc(-c2nnc(C3CC3)o2)c2ccccc12	23.3% (inactive)
Cc1nnn(C23CC4CC(CC(C(=O)NC5CCCC5)(C4)C2)C3)n1	21.2% (inactive)
COCc1ccc(C(=O)N2CCC3(CC2)CNC(=O)c2ccccc2O3)cc1	14.1% (inactive)
O=C(Nc1cccc(-c2cccc(F)c2)c1)C1CCN(Cc2cccc3c2OCO3)CC1	36.9% (active)
COc1ccccc1OCc1nc(C)c(C(C)=O)s1	6.92% (inactive)
Cc1ccc(Cn2cc(-c3noc(-c4ccccn4)n3)nn2)cc1	15% (inactive)
Cc1cc(=O)n(CC(=O)NCc2ccccc2)c(N2CCCC2)n1	0.241% (inactive)
Clc1ccc(C2NC3=NCN(Cc4ccco4)CN3c3nc4ccccc4n32)cc1 (stereo not given)	36.4% (active)
Cc1cc(NC(=O)COC(=O)c2cccc(C)c2O)ccc1Br	6.49% (inactive)
Cc1cccc(CC(=O)Nc2c(C)nc3ccccn3c2=O)c1	7.29% (inactive)
COc1ccc(CCNC(=O)c2ccc3ccccc3c2)cc1OC	-12.8% (inactive)
O=C(NCCC(=O)N1CCC2(CC1)NCCc1[nH]cnc12)c1ccc(-c2ccccc2)cc1	0.531% (inactive)
COc1ccc(-c2cc(C(F)F)n3ncc(C(=O)N(C)Cc4c(C)nn(C)c4C)c3n2)cc1	-14.7% (inactive)
Cc1cc2oc(C(=O)Nc3ccc4c(c3)NC(=O)CO4)c(C)c2cc1Cl	19.5% (inactive)
Cc1cccc2c1N(C(=O)Nc1ccc(OCc3ccccc3)cc1)CCC2	16.1% (inactive)
Cc1ccc(NC(=O)CCn2cnc3c2c(=O)n(C)c(=O)n3C)cc1	1.79% (inactive)
CCOc1ccccc1N1CCN(C(=O)c2snc(-c3ccncc3)c2N)CC1	1.69% (inactive)
c1ccc(-c2csc3ncnc(NC4CCCc5ccccc54)c23)cc1 (stereo not given)	-52.1% (inactive)
COCCN1CC(C(=N)N)C(=O)NC1=O (stereo not given)	-45.1% (inactive)

Structure (SMILES)	inhibition
Cc1ccccc1OCC(=O)Nc1c(C)nc2scc(C)n2c1=O	2.51% (inactive)
O=C(Nc1ccccc1)c1ccc2c(c1)OCCCO2	3.42% (inactive)
O=C(NCC(c1ccco1)N1CCCCC1)c1ccccc1Cl (stereo not given)	-6.05% (inactive)
COc1ccc(N2C(=O)N(Cc3ccccc3)S(=O)(=O)c3cccnc32)cc1	13.9% (inactive)
Cc1ccc(NC(=O)Cc2sc(Nc3ccc(C)cc3)nc2O)cc1	53.6% (active)
Cc1nn(-c2ccc(F)cc2F)c2c1C(C(=O)c1cc3ccccc3o1)CC(=O)N2 (stereo not given)	33.3% (active)
CCN1C(=O)c2c(C(=O)NC3CC3)ncn2CC1(C)C(=O)NC1CCCC1 (stereo not given)	9.61% (inactive)
O=C(Nc1ccc2cn[nH]c2c1)c1cnn(-c2ccccc2)n1	-23.9% (inactive)
Cc1cccc(S(=O)(=O)NCCc2cn(C)c3ncccc23)c1	-9.95% (inactive)
COc1ccccc1OCC(=O)Nc1cc(C(F)(F)F)ccc1N1CCCCC1	-1.33% (inactive)
Cc1cccc(NC(=O)Cn2c(=O)n(Cc3nc(C)no3)c(=O)c3ccccc32)c1	14.7% (inactive)
CCOc1ccc(Nc2cc(C(=O)NCCN3CCCC3)c3ccccc3n2)cc1	29.9% (inactive)
Cc1cnc(C(=O)N2CCC3(CC2)CC(OCC2CC2)CO3)cn1 (stereo not given)	-3.6% (inactive)
Cc1nc(-c2ccc(C)c(S(=O)(=O)NCc3ccccc3Cl)c2)cs1	34.4% (active)
CN1CCOc2cc(S(=O)(=O)N(C)Cc3ccccc3)ccc21	29.5% (inactive)
COc1cccc(O[C@@H]2C[C@@H](NC(=O)C3CCOCC3)[C@H](O)[C@H]2O)c1	7.84% (inactive)
O=C(C1CCCN(S(=O)(=O)c2ccc(Cl)cc2)C1)N1CCOCC1 (stereo not given)	25.3% (inactive)
COc1cccc(N2CCN(C(=O)Nc3ccc4c(c3)NC(=O)CO4)CC2)c1	69.6% (active)
Cc1ccc(Nc2nc(NCC(=O)Nc3cc(C)ccc3C)nc(Nc3ccc(C)cc3)n2)cc1	-44% (inactive)
CN1C(=O)C(C)(C)COc2ccc(NS(=O)(=O)c3ccccc3Cl)cc21	0.732% (inactive)
